A selection: hits, their analogues and other compounds. The true share with any hit is near 2.4%.
D2 PAM-1 – positively modulates the human D2 dopamine receptor allosterically; HEK293 T-REx D2, calcium flux, EC20 dopamine potentiation; potentiation, % at 10 µM; 0.34% of 340,000 active; AID 485347;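 active means potentiation over 3 SD above the plate norm, cut at about 30% in these data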; further: 0% is about no effect
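Cells plated with tetracycline inducer and held overnight at 30 C; calcium dye loaded 30–90 min at room temperature; baseline taken, compound added and read 180 s; EC20 dopamine then added and read 180 s.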
D2 PAM-2 – positive allosteric modulators of human D2 dopamine receptor; DiscoveRx D2 beta-arrestin cells, luminescence, 90 min; 100% = 57 uM dopamine signal; potentiation, % (test concentration not listed); 0.23% of 360,000 active; AID 624464; in the data active means potentiation above about 50%; inconclusive means mostly about 30% to 49%
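PathHunter beta-arrestin assay in DiscoveRx D2 cells. Compounds were added with an EC20 of dopamine (50 nM final) for 90 min at 37 deg C. Luminescence was read 1 h after detection reagent, with 57 uM dopamine as the EC100 control.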
D2 ag-1 – activates the human D2 dopamine receptor; P14416; DiscoveRx PathHunter D2 beta-arrestin, luminescence, 90 min; 100% = 57 uM dopamine signal; activation, % (test concentration not listed); 0.084% of 360,000 active; AID 624465; in the data active means activation above about 40%; inconclusive means between about 15% and that limit
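DiscoveRx PathHunter D2 beta-arrestin cells (2,100/well) attached overnight, then compound-stimulated 90 min at 37 C in HBSS/10 mM HEPES/0.1% Tween-20 buffer; beta-galactosidase complementation read by luminescence after 1 h at ambient temperature. Dopamine 57 uM final (EC100) as control.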
D2 ag-2 – activates the human D2 dopamine receptor | P14416 | HEK293 T-REx D2 cells, calcium flux agonist mode | activation, % at 2 µM | 0.53% of 340,000 active | AID 485358;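 active means activation over 3 SD above normal in the single-dose calcium agonist read, cut at about 30% in these data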; further: 0% is about no effect
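In this primary screen, compounds producing a positive calcium signal within 180 s of addition to tetracycline-induced, force-coupled HEK293 Trex D2 cells are flagged; cells are dye-loaded with a no-wash calcium kit beforehand.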
D2 antag – antagonizes the human D2 dopamine receptor | HEK293 TREx D2 cells, calcium flux, dopamine EC80 | 2% of 340,000 active | AID 485344 | inhibition, % at 10 µM; in the data active means inhibition above about 30%; inactive means below that, where a call was filed; further: 0% is about no effect
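Compounds are added to dye-loaded, induced HEK293 T-REx cells coupled to calcium release via D2; after a 3 min kinetic read an EC80 dopamine stimulus is given and fluorescence is recorded for 3 more min.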
D3 ag – activates human D3 dopamine receptor beta-arrestin recruitment; shares compounds with D2 ag-2; DiscoveRx D3 beta-arrestin cells, luminescence, 90 min; Potency, µM (top dose mostly 76.9 µM), without a hit: at the top dose activation, actives largely listed as activators; 4% of 2,300 active; AID 720506;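 further: potency means the concentration at half of the fitted maximal effect; 100% = dopamine control response; nearly all actives have a fitted effect of over 70% in size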
Target sequence (P35462 whole entry, looked up): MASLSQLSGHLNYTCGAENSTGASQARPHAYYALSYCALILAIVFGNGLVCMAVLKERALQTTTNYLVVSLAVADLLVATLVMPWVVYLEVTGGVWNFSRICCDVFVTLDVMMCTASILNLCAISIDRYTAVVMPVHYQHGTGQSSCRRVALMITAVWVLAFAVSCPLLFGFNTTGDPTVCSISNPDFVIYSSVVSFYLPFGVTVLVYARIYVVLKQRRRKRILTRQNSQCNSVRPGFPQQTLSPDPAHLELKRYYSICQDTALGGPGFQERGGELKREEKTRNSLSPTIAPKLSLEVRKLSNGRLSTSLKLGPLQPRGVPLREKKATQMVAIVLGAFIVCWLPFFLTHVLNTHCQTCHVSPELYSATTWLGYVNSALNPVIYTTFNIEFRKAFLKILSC
D2 ag-3 – activates human D2 dopamine receptor in D3 counterscreen; Potency, µM (top dose mostly 76.9 µM), without a hit: at the highest dose activation, hits mostly activators; DiscoveRx PathHunter D2 beta-arrestin, luminescence, 90 min; response scale: percent relative to full dopamine signal; 5.9% of 2,300 active; shares compounds with D2 ag-2; further: potency means the concentration at half of the fitted maximal effect; % of control where 0% means no effect; nearly all actives have a fitted effect of over 70% in size
* hit, by the source's call; ? = inconclusive; . = no result given. Unless noted, the call rests on the fitted dose curve; in most records, active means well fitted activation curve with a large enough effect; inconclusive means small, poorly fitted or top-dose-only effect; inactive means flat fitted curve, though single readings scatter.

SMILES	D2 PAM-1	D2 PAM-2	D2 ag-1	D2 ag-2	D2 antag	D3 ag	D2 ag-3
COc1ccc([N+](=O)[O-])cc1NC(=O)CCN1CCN(c2ccccc2)CC1	.	6.1	47.3*	.	.	?	?
C/C(O)=c1/ccc2cccc3nc(C)nc1c23	5.1	26.2	6.3	7.2	-1.7	?	20.9%
C=CCC1Cc2c(cccc2[N+](=O)[O-])C(CC=C)N1 (configuration not stated)	-12.6	?	?	50.3*	36.1*	?	22.4µM*
CC(C)C(NC(=O)CCN1C(=O)c2ccccc2C1=O)c1ccccc1 (configuration not stated)	-7.3	-7.8	2.9	-0.8	18.6	-2.3%	-5.7%
CCc1ccc(C(=O)N2CCC(c3nc(-c4ccc(S(=O)(=O)N5CCCC5)cc4)no3)CC2)cc1	16.9	.	.	-0.4	.	.	.
CCOc1ccc(CN2CCN(C(=O)c3ccco3)CC2)cc1	.	57.2*	54.3*	.	.	?	4.47µM*
Cc1cc(C)n2nc(C(=O)OCC(=O)Nc3ccc(Cl)cc3)nc2n1	.	0.0	0.6	.	.	.	.
CC(=O)c1ccc(OCC(=O)NC(=O)NC2CCCC2)cc1	.	-2.8	-1.2	.	.	.	.
CCCCc1ccc(NS(=O)(=O)c2cc3c4c(c2)CC(=O)N4CCC3)cc1	-13.6	.	.	1.1	.	.	.
CCOc1ccc(N(CC)S(=O)(=O)N2CCCC(C(=O)NCc3ccccc3Cl)C2)cc1 (configuration not stated)	-4.8	.	.	0.2	.	.	.
CCc1cccc(C)c1NC(=O)C1CCN(S(=O)(=O)c2c(C)noc2/C=C/c2c(C)cc(C)cc2C)CC1	12.2	.	.	-0.5	.	.	.
O=C(CCN1CCN(c2ccccc2)CC1)Nc1cccc(Br)c1	-22.0	-8.4	-0.8	59.8*	75.2*	21.0%	12.0%
COc1ccc(/C=C/C(=O)C2CC2)cc1COc1c(C)cccc1C	.	0.5	4.2	0.9	10.4	.	.
O=C(C1CCN(c2ncnc3c2nc2n3CCCCC2)CC1)N1CCN(c2ccccc2F)CC1	-12.2	-3.4	6.2	27.7	5.3	?	16.4%
Cc1ccc(C)c(N2CCN(C(=O)CCc3nnc4n(C)c(=O)c5ccccc5n34)CC2)c1	1.3	.	.	0.5	.	.	.
OCCC1CN(C/C=C/c2ccco2)CCN1Cc1ccccc1 (configuration not stated)	-7.3	-25.4	0.1	12.7	19.1	4.2%	1.0%
O=c1ccn(CCc2c[nH]c3ccccc23)c2c1CCCC2	-19.3	2.8	2.1	42.9*	18.6	-5.2%	-0.5%
CCOC(=O)C1CCCN(C(=O)Cn2nc(C)c3c(C)n(-c4ccccc4)nc3c2=O)C1 (configuration not stated)	2.8	-5.7	-2.6	25.2	-7.3	-10.0%	-6.7%
O=C(OCCc1cc2ccccc2c(=O)o1)c1cccc(Br)c1	10.2	-11.9	-1.2	-0.5	-4.3	-5.2%	5.6%
Cc1ccc(NC(=O)Cn2c(=O)n(Cc3ccccc3)c(=O)c3c2c2cc(C)ccc2n3C)cc1	11.9	.	.	-0.4	.	.	.
COc1ccc(CC2(CO)CCN(C/C=C/c3ccccc3OC)CC2)cc1	7.9	-6.6	-1.4	0.7	-9.1	.	.
CC1CC(C)CN(CCCNC(=O)CN2C(=O)CSc3ccc(S(=O)(=O)N4CCOCC4)cc32)C1 (configuration not stated)	-18.1	-24.3	1.8	29.2	40.2*	-3.9%	7.6%
O=C(c1ccco1)N1CCN(CCOCCOc2cccc3ccccc23)CC1	-17.5	19.7	?	66.2*	77.4*	7.94µM*	25.1µM*
CN(CC(=O)Nc1ccccc1C(F)(F)F)C(=O)c1ccccc1Sc1ccccc1C#N	4.8	-2.6	2.6	-0.3	-6.6	.	.
CN(C(=O)c1ccc(NC(=O)Cc2cccc(NC(=O)C3CCN(C(=O)C4CC4)CC3)c2)cc1)C1CCCC1	21.7	-2.1	0.1	0.6	-11.7	-5.5%	-4.2%
SMILES	D2 PAM-1	D2 PAM-2	D2 ag-1	D2 ag-2	D2 antag	D3 ag	D2 ag-3
O=C(c1nc2ccccn2c1CNCCCn1ncc2ccccc21)N1CCOCC1	-8.4	-6.8	-2.2	-0.1	-5.8	.	.
COc1cccc(N2CN(CCc3ccccc3)CNC2=S)c1	-6.2	-2.7	-2.8	37.5*	23.7	-6.0%	-0.4%
O=C(c1ccco1)N1CCN(CCCCOc2cccc3ccccc23)CC1	-25.5	3.3	?	75.5*	83.6*	?	?
O=C(NCCS(=O)(=O)N1CCN(c2ccccc2F)CC1)C(c1ccccc1)c1ccccc1	-6.2	.	.	-0.4	.	.	.
CCOc1ccc(NC(=O)c2cnn(-c3ccc(C)c(C)c3)c2C2CCN(C(=O)OC(C)(C)C)CC2)cc1	2.8	.	.	.	.	.	.
O=C(NCCCN1CCN(c2ccccc2)CC1)Nc1ccccc1C(F)(F)F	-19.6	-8.3	?	78.1*	74.6*	?	20.8%
Cc1ccc(Nc2nc(N)nc(CN3CCN(c4ccccc4)CC3)n2)cc1Cl	.	101.9*	?	.	.	21.4%	20µM*
O=C(c1cccs1)N1CCN(Cc2ccccc2)CC1	-26.2	24.2	40.7*	74.8*	63.9*	?	?
CN(C)c1ccc(S(=O)(=O)N2CCCCC2)cc1NC(=O)C1CSC2(C)CCC(=O)N12 (configuration not stated)	4.2	-3.5	-1.4	0.0	-3.2	0.4%	-1.8%
CN(C)Cc1c(C(=O)Nc2ccccc2)[nH]c2ccccc12	-26.8	-27.9	-1.0	-0.4	45.0*	-11.1%	-2.3%
COC(CNC(=O)Cn1nc(Cc2ccncc2)c2ccccc2c1=O)OC	2.2	-12.3	1.9	-0.1	-12.5	-0.6%	3.7%
Cn1c(=O)oc2cc(S(=O)(=O)N3CCCC(C(=O)Nc4ccc(Br)cc4F)C3)ccc21 (configuration not stated)	2.9	.	.	-1.1	.	.	.
CCCC(C)NC(=O)Cc1ccc(Br)cc1 (configuration not stated)	25.6	-13.0	-1.1	-0.1	-5.4	-11.8%	-2.5%
COC(=O)c1ccc(/C=C(\C#N)C(=O)NC(C)c2ccccc2)cc1 (configuration not stated)	10.0	-9.1	-6.9	-0.8	8.1	.	.
Cc1ccccc1NC(=O)C[n+]1cc(-c2ccccc2)n2c1CCC2	.	-4.5	0.7	.	.	-10.2%	8.3%
O=C(Nn1cnnc1)c1ccncc1	-4.1	-2.4	-1.8	-0.2	9.1	-6.5%	-1.7%
CCCCC(=O)Nc1ccc2c(c1)nc(CCN1CCN(c3ccccn3)CC1)n2C	-23.8	-5.2	13.7	66.7*	51.0*	?	?
N/C(=N\OC(=O)c1ccccc1Cl)c1ccc(Cl)cc1	.	26.4	?	.	.	.	.

From PubChem BioAssay
